# Results reported in PubChem BioAssay (Tox21).
# A number with no mark means an inactive call. Inconclusive results are not listed. Entries that show only a call come without a potency. Activity calls are given as the source filed them. Unless noted, calls follow the shape of the full dose curve.
# What was measured:
# [1] = Nuclear factor erythroid 2-related factor 2/antioxidant responsive element (Nrf2/ARE) small molecule agonists: qHTS cell viability counter screen in human keratinocytes (AID 1919968; active = well fitted curve in the direction sought with a large enough effect in the repeat runs; an effect the other way counts as inactive or inconclusive; also: nearly all actives have a fitted effect of over 55% in size; also: potency is read from the fitted curve at half-maximal effect)
# Summary of the method: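 Measured as CellTiter-Fluor fluorescence, this readout tracks cytotoxicity in the same wells as the ARE-luciferase screen. HaCaT reporter cells (1,500/well) received compounds after a 5 h pre-incubation and were exposed for 23 h.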
# [2] = Nuclear factor erythroid 2-related factor 2/antioxidant responsive element (Nrf2/ARE) small molecule agonists: luciferase reporter gene qHTS assay in human keratinocytes (AID 1919969); also: nearly all actives have a fitted effect of over 35% in size; also: potency is read from the fitted curve at half-maximal effect
# [3] = molecular target: Gonadotropin-releasing hormone receptor (Homo sapiens) (UniProt P30968); test: Human gonadotropin-releasing hormone receptor (GnRHR) small molecule agonists, calcium flux assay in GnRHR-HEK293 cells (AID 1920063); also: nearly all actives have a fitted effect of over 35% in size
# Gonadotropin-releasing hormone receptor (Homo sapiens), sequence (P30968 whole entry, looked up): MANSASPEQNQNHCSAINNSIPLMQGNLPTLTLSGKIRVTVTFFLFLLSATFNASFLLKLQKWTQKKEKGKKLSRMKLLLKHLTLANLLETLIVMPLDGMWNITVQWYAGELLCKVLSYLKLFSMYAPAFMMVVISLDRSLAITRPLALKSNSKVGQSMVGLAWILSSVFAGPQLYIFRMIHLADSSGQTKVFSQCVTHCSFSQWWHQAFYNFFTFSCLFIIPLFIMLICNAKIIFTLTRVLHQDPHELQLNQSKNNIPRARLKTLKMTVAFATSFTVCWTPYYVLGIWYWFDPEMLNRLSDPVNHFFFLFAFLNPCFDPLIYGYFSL
# Summary of the method: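 Fluorescence kinetics (480 nm excitation, 540 nm emission; 3 min, 1 s steps) report calcium mobilisation in human GnRHR-HEK293 cells in agonist mode. Dye incubation: 1 h, 37 C.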
# [4] = molecular target: KiSS-1 receptor (Homo sapiens) (UniProt Q969F8); test: Human kisspeptin (KISS1R) small molecule agonists, calcium flux assay in KISS1R-HEK293 cells (AID 1920064; active = well fitted curve in the direction sought with a large enough effect in the repeat runs; an effect the other way counts as inactive or inconclusive)
# KiSS-1 receptor (Homo sapiens), sequence (Q969F8 whole entry, looked up): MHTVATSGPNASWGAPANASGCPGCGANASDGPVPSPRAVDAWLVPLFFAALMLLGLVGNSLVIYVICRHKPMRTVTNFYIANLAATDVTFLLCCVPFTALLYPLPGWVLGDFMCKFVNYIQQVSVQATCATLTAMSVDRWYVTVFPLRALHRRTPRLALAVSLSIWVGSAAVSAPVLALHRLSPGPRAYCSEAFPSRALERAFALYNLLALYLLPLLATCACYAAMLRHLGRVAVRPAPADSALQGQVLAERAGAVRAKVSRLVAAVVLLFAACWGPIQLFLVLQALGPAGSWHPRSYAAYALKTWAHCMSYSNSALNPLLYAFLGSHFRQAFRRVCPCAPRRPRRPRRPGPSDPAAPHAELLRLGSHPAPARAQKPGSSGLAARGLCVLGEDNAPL
# Summary of the method: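 Measures KISS1R agonism through calcium-sensitive dye fluorescence in stably transfected HEK293 cells, read for 3 min after pin-tool compound delivery; 15-point titrations in triplicate.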
# [5] = G protein-coupled receptor (GPCR) small molecule agonists, calcium flux assay: HEK293 wild type cell line counter screen (AID 1920065)
# Summary of the method: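 Readout: fluorescence at 480 nm excitation/540 nm emission, sampled at 1 s intervals for 3 min. Cells had been cultured 18 h, then dye-loaded 1 h at 37 C before compound or ATP addition.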
# [6] = p53 small molecule agonists, cell-based qHTS assay with human liver microsomes (AID 1963577);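 also: p53 response element beta-lactamase reporter cells with liver microsomes plus NADPH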
# Summary of the method: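 With metabolic activation: human liver microsomes (0.5 mg/mL final) plus NADPH (0.5 mg/mL final) added alongside compounds to p53RE-bla cells; 16 h 37 C exposure; beta-lactamase read by LiveBLAzer fluorescence.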
# [7] = p53 small molecule agonists, cell-based qHTS assay with rat liver microsomes (AID 1963578)
# Summary of the method: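 Metabolic activation by rat liver microsomes and NADPH, each 0.5 mg/mL final, added right after compounds to p53RE-bla reporter cells (4,000/well, plated 5 h earlier). 16 h at 37 C, then LiveBLAzer substrate for 2 h at room temperature in the dark; fluorescence read-out.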
# [8] = p53 small molecule agonists, cell-based qHTS assay with rat liver microsomes: qHTS cell viability counter screen (AID 1963580); also: nearly all actives have a fitted effect of over 45% in size
# Summary of the method: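 p53RE-bla HCT-116 cells (4,000/well) rested 5 h at 37 C, then given Tox21 compounds in DMSO with rat liver microsomes (0.5 mg/mL final) plus NADPH (0.5 mg/mL final) for 16 h at 37 C. Viability read by CellTiter-Glo luminescence after 30 min at room temperature.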
# [9] = p53 small molecule agonists, cell-based qHTS assay (AID 1963582; active = well fitted activation curve with a large enough effect in the signal ratio in the repeat runs, not every such curve was filed as active; the % refers to the signal ratio)
# Summary of the method: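 Compounds are pin-transferred in DMSO onto p53RE-bla cells and incubated 16 h at 37 C. The B/G FRET beta-lactamase substrate is then applied for 2 h at RT and fluorescence recorded.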
# [10] = cAMP Responsive Elements (CRE) small molecule agonists, cell-based qHTS assay (AID 1963590)
# Summary of the method: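 Cell line: CRE-bla HEK 293T; medium DMEM/10% dialyzed FBS/0.1 mM NEAA/1 mM pyruvate/25 mM HEPES; 3 h compound exposure; beta-lactamase FRET readout after 2 h substrate loading at RT.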
# [11] = cAMP Responsive Elements (CRE) small molecule antagonists, cell-based qHTS assay (AID 1963591; active = well fitted inhibition curve with a large enough effect in the signal ratio in the repeat runs, not every such curve was filed as active; the % refers to the signal ratio; also: potency is read from the fitted curve at half-maximal effect)
# Summary of the method: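 Inhibition of NKH477-driven (0.25 uM final) CRE-beta-lactamase signal in HEK293T cells, 3 h compound exposure at 37 °C, detected by FRET substrate fluorescence.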
# [12] = molecular target: 5-hydroxytryptamine receptor 2A (Homo sapiens) (UniProt P28223); test: 5-hydroxytryptamine receptor 2A (HTR2A) small molecule antagonists, cell-based qHTS assay (AID 1963586); also: nearly all actives have a fitted effect of over 45% in size; also: potency is read from the fitted curve at half-maximal effect
# 5-hydroxytryptamine receptor 2A (Homo sapiens), sequence (P28223 whole entry, looked up): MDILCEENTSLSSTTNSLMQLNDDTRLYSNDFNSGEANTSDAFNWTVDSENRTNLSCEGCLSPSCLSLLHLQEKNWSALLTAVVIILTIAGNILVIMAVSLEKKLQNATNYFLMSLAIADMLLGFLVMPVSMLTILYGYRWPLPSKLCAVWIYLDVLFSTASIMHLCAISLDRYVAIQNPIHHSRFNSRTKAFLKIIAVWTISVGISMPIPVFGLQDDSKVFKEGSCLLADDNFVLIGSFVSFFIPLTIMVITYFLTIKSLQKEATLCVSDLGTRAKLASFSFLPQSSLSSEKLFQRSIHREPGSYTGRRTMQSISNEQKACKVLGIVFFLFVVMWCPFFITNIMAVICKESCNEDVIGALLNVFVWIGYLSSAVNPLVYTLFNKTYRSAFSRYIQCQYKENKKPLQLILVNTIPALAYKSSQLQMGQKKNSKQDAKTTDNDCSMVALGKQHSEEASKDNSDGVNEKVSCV
# Summary of the method: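 Antagonist-mode intracellular calcium assay: DOI (4 nM) added after 5 min compound pre-incubation at room temperature to dye-loaded HTR2A-CHO cells. Fluorescence followed for 3 min, sampled every second.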
# [13] = molecular target: 5-hydroxytryptamine receptor 2A (Homo sapiens) (UniProt P28223); test: 5-hydroxytryptamine receptor 2A (HTR2A) small molecule agonists, cell-based qHTS assay (AID 1963587); also: nearly all actives have a fitted effect of over 30% in size
# Summary of the method: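 HTR2A-CHO cells, plated 18 h at 37 C/5% CO2, dye-loaded 1 h at 37 C; compounds in DMSO added by pin tool (agonist mode). Intracellular calcium flux read as kinetic fluorescence on FDSS over 2 min at 1 s intervals.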
# [14] = molecular target: Muscarinic acetylcholine receptor M1 (Homo sapiens) (UniProt P11229); test: Cholinergic receptor muscarinic 1 (CHRM1) small molecule agonists, cell-based qHTS assay (AID 1963589); also: nearly all actives have a fitted effect of over 35% in size
# Muscarinic acetylcholine receptor M1 (Homo sapiens), sequence (P11229 whole entry, looked up): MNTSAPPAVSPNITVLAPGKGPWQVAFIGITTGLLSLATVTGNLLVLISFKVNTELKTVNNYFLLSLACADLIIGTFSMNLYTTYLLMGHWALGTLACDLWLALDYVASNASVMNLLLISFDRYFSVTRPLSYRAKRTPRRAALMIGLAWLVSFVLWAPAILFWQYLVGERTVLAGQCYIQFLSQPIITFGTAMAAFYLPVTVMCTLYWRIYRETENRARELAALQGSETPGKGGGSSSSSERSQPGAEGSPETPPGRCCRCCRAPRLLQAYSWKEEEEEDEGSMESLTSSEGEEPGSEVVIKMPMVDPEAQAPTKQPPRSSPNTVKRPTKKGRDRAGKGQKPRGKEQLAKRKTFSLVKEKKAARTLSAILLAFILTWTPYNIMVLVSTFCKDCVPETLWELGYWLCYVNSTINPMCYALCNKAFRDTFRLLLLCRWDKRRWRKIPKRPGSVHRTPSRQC
# Summary of the method: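 Each compound was tested at 15 concentrations across three independent runs on dye-loaded CHO cells stably expressing human CHRM1, reading intracellular calcium fluorescence kinetically at 1 sec intervals.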
# [15] = molecular target: Beta-2 adrenergic receptor (Homo sapiens) (UniProt P07550); test: Adrenergic beta2 receptor (ADRB2) small molecule antagonists, cell-based qHTS assay (AID 1963592); also: series mostly up to about 92 µM; nearly all actives have a fitted effect of over 50% in size
# Beta-2 adrenergic receptor (Homo sapiens), sequence (P07550 whole entry, looked up): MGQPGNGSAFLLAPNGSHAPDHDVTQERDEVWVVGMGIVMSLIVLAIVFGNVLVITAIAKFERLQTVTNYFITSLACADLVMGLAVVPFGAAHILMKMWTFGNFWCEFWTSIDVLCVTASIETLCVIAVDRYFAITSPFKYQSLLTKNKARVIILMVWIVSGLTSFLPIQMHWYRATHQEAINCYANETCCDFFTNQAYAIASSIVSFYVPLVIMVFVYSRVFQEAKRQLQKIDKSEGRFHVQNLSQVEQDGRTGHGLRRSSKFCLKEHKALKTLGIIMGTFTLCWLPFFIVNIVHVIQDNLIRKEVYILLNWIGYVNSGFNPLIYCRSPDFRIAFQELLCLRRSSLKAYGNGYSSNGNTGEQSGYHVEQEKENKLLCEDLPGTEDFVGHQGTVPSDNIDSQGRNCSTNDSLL
# Summary of the method: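 Cells (CHO, stable ADRB2 overexpression) incubated 18-20hr at 37C; compounds added from DMSO; agonist mix (1nM isoproterenol, 100uM IBMX, 25uM Ro-20-1724) added; 0.5hr RT; d2-cAMP and anti-cAMP-cryptate added; 1hr RT; 665/615 nm read.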
# [16] = molecular target: D(2) dopamine receptor (Homo sapiens) (UniProt P14416); test: Dopamine D2 receptor (DRD2) small molecule agonists, cell-based qHTS assay (AID 1963594); also: nearly all actives have a fitted effect of over 35% in size; also: potency is read from the fitted curve at half-maximal effect
# D(2) dopamine receptor (Homo sapiens), sequence (P14416 whole entry, looked up): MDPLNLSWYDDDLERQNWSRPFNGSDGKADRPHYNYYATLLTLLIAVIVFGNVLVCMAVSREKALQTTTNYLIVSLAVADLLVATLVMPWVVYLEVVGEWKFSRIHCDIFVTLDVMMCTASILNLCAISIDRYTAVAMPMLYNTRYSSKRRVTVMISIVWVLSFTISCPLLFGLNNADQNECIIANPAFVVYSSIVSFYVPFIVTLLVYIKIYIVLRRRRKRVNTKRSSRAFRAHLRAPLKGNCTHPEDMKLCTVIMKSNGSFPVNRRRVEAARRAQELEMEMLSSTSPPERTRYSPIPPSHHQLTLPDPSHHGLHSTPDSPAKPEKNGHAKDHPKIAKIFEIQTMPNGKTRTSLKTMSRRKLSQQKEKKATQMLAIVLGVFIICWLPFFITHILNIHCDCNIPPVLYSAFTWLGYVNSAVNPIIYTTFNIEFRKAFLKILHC
# Summary of the method: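 HEK293 cells stably expressing DRD2 were cultured 24 h at 37 C, then given Ro20-1724 (0.1 mM final) and compounds for 10 min at room temperature. NKH477 (200nM) was then added for 30 min. cAMP was read by HTRF.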
# [17] = molecular target: D(2) dopamine receptor (Homo sapiens) (UniProt P14416); test: Dopamine D2 receptor (DRD2) small molecule antagonists, cell-based qHTS assay (AID 1963595; active = well fitted inhibition curve with a large enough effect in the signal ratio in the repeat runs, with a control signal flat; the % refers to the signal ratio; also: potency is read from the fitted curve at half-maximal effect)
# Summary of the method: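 DRD2-HEK293; 0.1 mM Ro20-1724; cpd 10 min RT; NKH477 200 nM + quinpirole 12 nM, 30 min RT; HTRF cAMP (cAMP-d2/anti-cAMP cryptate), 665/620 nm ratio after 1 h.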
# [18] = p53 small molecule agonists, cell-based qHTS assay: qHTS cell viability counter screen (AID 1963581); also: nearly all actives have a fitted effect of over 45% in size; also: potency is read from the fitted curve at half-maximal effect
# Summary of the method: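 In the same plates used for the p53 bla reporter, HCT-116 cells given compounds for 16 h at 37 C received CellTiter-Glo; luminescence was recorded 30 min later at room temperature.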
# [19] = molecular target: Muscarinic acetylcholine receptor M1 (Homo sapiens) (UniProt P11229); test: Cholinergic receptor muscarinic 1 (CHRM1) small molecule antagonists, cell-based qHTS assay (AID 1963588); also: nearly all actives have a fitted effect of over 40% in size
# Summary of the method: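 CHRM1-CHO calcium-flux assay, antagonist mode. Cells were seeded 18 h, dye-loaded 1 h at 37 C and given compound for 5 min at RT, then acetylcholine was added at 50nM. FDSS fluorescence was read 3 min; 15 concentrations, three runs.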
Structure (SMILES),Potency [1],Potency [2],Potency [3],outcome [4],outcome [5],Potency [6],Potency [7],Potency [8],Potency [9],Potency [10],Potency [11],Potency [12],Potency [13],Potency [14],Potency [15],Potency [16],Potency [17],Potency [18],Potency [19]
Cc1cc2c(s1)Nc1ccccc1N=C2N1CCN(C)CC1,inactive,inactive,inactive,inactive,inactive,inactive,inactive,inactive,inactive,inactive,inactive,,,,,,,,
O=C(O)c1cccc(N(Cc2cccnc2)c2ccc(OC(F)F)c(OC(F)F)c2)c1,inactive,inactive,inactive,inactive,inactive,inactive,inactive,inactive,,,,inactive,inactive,inactive,inactive,inactive,inactive,,
CCC(=O)O[C@]1(C(=O)CCl)[C@@H](C)C[C@H]2[C@@H]3CCC4=CC(=O)C=C[C@]4(C)[C@@]3(F)[C@@H](O)C[C@@]21C,inactive,inactive,inactive,inactive,inactive,inactive,inactive,inactive,inactive,,,,,,inactive,inactive,inactive,,
COCCO,inactive,inactive,inactive,inactive,inactive,inactive,inactive,inactive,inactive,inactive,inactive,inactive,inactive,inactive,inactive,inactive,inactive,,
CC(C)Cc1ccc(C(C)C(=O)OCc2ccccn2)cc1 (configuration not stated),inactive,inactive,inactive,inactive,inactive,inactive,inactive,inactive,inactive,inactive,,2.05 µM (active),inactive,inactive,inactive,,,,
O=C(O)c1cc(-c2ccc(F)cc2F)ccc1O,inactive,inactive,inactive,inactive,inactive,inactive,inactive,inactive,,,,,,,,inactive,,inactive,
CN1CCN(Cc2cc(-c3ccc4[nH]c(=O)oc4c3)co2)[C@@H](c2ccc(F)cc2)C1,26.3 µM (active),13.2 µM (active),inactive,inactive,inactive,inactive,inactive,inactive,,,,,,inactive,inactive,,,,
CC(C)(c1cc(Br)c(OCCO)c(Br)c1)c1cc(Br)c(OCCO)c(Br)c1,37.7 µM (active),inactive,inactive,inactive,inactive,inactive,inactive,inactive,,,,inactive,inactive,inactive,inactive,inactive,inactive,,inactive
CC1=C(/C=C/C(C)=C\C=C\C(C)=C\C(=O)O)C(C)(C)CCC1,inactive,54.5 µM (active),inactive,inactive,inactive,inactive,inactive,inactive,,,,,,,inactive,,inactive,inactive,
CCc1cc(Cl)c(OC)c(C(=O)NC[C@@H]2CCCN2CC)c1O,inactive,inactive,inactive,inactive,inactive,inactive,inactive,inactive,inactive,inactive,inactive,,,inactive,,inactive,,,inactive
CCCCCCCCCOC(=O)c1ccc(O)cc1,26.9 µM (active),inactive,inactive,inactive,inactive,inactive,inactive,inactive,,inactive,21.4 µM (active),,,inactive,,inactive,,,inactive
CCOc1nc2cccc(C(=O)O)c2n1Cc1ccc(-c2ccccc2-c2nn[nH]n2)cc1,inactive,inactive,inactive,inactive,inactive,inactive,inactive,inactive,inactive,,inactive,,,,inactive,inactive,inactive,,
CN(C)CCCOC1(Cc2ccccc2)CCCCCC1,inactive,inactive,inactive,inactive,inactive,inactive,inactive,inactive,,inactive,inactive,10.3 µM (active),inactive,inactive,inactive,inactive,inactive,,inactive
OC[C@H](Cc1cccc(O)c1)[C@H](CO)Cc1cccc(O)c1,inactive,inactive,inactive,inactive,inactive,inactive,inactive,inactive,inactive,inactive,,inactive,inactive,inactive,inactive,inactive,inactive,,inactive
CC(CCc1ccc(O)cc1)NCCc1ccc(O)c(O)c1 (configuration not stated),inactive,inactive,inactive,inactive,inactive,inactive,inactive,inactive,,,inactive,,,,inactive,0.0779 µM (active),10.6 µM (active),,
Nc1ncnc(Nc2ccccc2)n1,inactive,inactive,inactive,inactive,inactive,inactive,inactive,inactive,inactive,inactive,inactive,inactive,inactive,inactive,inactive,inactive,inactive,,inactive
O=C(O)c1cccc(-c2noc(-c3ccccc3F)n2)c1,inactive,inactive,inactive,inactive,inactive,inactive,inactive,,inactive,,,,inactive,inactive,inactive,inactive,inactive,15.8 µM (active),inactive
C=CC(=O)OCCOCCOC(=O)C=C,54.7 µM (active),24.4 µM (active),inactive,inactive,inactive,inactive,inactive,inactive,,,,inactive,inactive,inactive,inactive,inactive,,,inactive
